# Over roughly 2,300 compounds, “plate-normalized OD600 growth (mean of duplicates)” has its median near 0.29; the lowest 2% begin near 0.22. Many of the other results were omitted from the sample, so the lowest values are more common in it than they were.
# Tested on: Escherichia coli BW25113
# Assay: plate-normalized OD600 growth (mean of duplicates) (OD600 (normalized)); higher = more growth (less inhibition)
# Conditions: 10 µM
# Method: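 E. coli BW25113 in LB (100 µl, 96-well, no shaking) was exposed to 10 µM of each compound from a ~30,000-member library and grown at 37°C for 24 h or 15°C for 48 h, in duplicate. Growth was read as OD600 and the duplicate ODs were normalized across screening plates to correct plate-to-plate variation. Hits were >3σ below the mean OD600 at 15°C and <2σ below the mean at 37°C.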
SMILES,"plate-normalized OD600 growth (temperature: 15°C, 48 h)","plate-normalized OD600 growth (temperature: 37°C, 24 h)"
COc1ccc(OC)c(NC(=O)c2ccc(N3C(=O)/C(=C/c4ccc(Cl)cc4)N=C3c3ccccc3)cc2)c1,0.216,0.634
O=c1nc(-c2ccccc2)nc(-c2ccccc2)[nH]1,0.26,0.617
CC(=O)N(CC(=O)Nc1ccc(C)cc1)c1ccccc1,0.214,0.646
O=c1[nH]nc(-c2ccc(N3CCN(CCO)CC3)c([N+](=O)[O-])c2)c2ccccc12,0.242,0.616
O=C1C=C(Cl)CC(c2ccc(C(F)(F)F)cc2)C1 (stereo not given),0.243,0.607
O=c1[nH]c2cccnc2[nH]c1=O,0.233,0.617
Cc1sc(NC(=O)c2cc3ccccc3oc2=O)nc1-c1ccc(-c2ccccc2)cc1,0.253,0.625
Cc1onc(-c2ccccc2Cl)c1C(=O)Nc1ccc(S(=O)(=O)Nc2nccs2)cc1,0.246,0.614
O=C(Oc1ccc(N(C(=O)c2ccccc2)S(=O)(=O)c2cccs2)cc1)c1ccccc1,0.225,0.622
COCc1cc(C)nc2sc(C(=O)OC)c(N)c12,0.243,0.626
Cc1c(Br)sc2ccc(Cl)cc12,0.247,0.612
COc1ccc(CNCC2COc3ccccc3O2)cc1OC (stereo not given),0.26,0.638
Cc1nn(CC(=O)NNC(=O)COc2ccc(Cl)cc2Cl)c(C)c1Br,0.235,0.607
N#C/C(=C\c1ccc(OC(=O)c2cccc([N+](=O)[O-])c2)cc1)C(=O)c1ccccc1,0.211,0.634
C/C(CC(=O)Nc1ccc(N(C)C)cc1)=N\NC(=O)COc1ccc(C)cc1,0.236,0.627
O=c1[nH]c(-c2cn[nH]c2-c2ccc(F)cc2)nc2sc3c(c12)CCCC3,0.237,0.637
O=C(O)c1ccc(Br)c(NC(=O)C2C3C=CC(C3)C2C(=O)O)c1 (stereo not given),0.248,0.604
O=C(CNC(=O)C(c1ccccc1)c1ccccc1)N/N=C/c1ccc(-c2ccc(Cl)c(Cl)c2)o1,0.238,0.611
Cc1nnn(-c2nonc2N)c1C(=O)NNC(=O)c1ccc(Cl)c(Cl)c1,0.243,0.606
Cc1ccc(NC(=O)c2c3c(nc4ccccc24)CCCC3)cc1,0.239,0.614
N#CCC(=O)N(Cc1ccccc1F)C(=O)NC1CCCCC1,0.263,0.647
CS/C(N)=N\N=C/c1c(F)cccc1Cl,0.258,0.652
Cc1ccccc1COC(=O)c1ccc(-c2nnn(Cc3ccccc3C)n2)cc1,0.244,0.611
N#C/C(=C\c1ccccc1Cl)c1nc2ccccc2[nH]1,0.26,0.624

SMILES,"plate-normalized OD600 growth (temperature: 15°C, 48 h)","plate-normalized OD600 growth (temperature: 37°C, 24 h)"
COc1ccc(Nc2nc(Cl)nc(NCCC3=CCCCC3)n2)cc1,0.257,0.602
O=C(NC1Cc2ccccc2C1)c1cncc(Br)c1,0.281,0.658
C=CCn1c2ccccc2c2nnc(SCC(=O)Nc3ncccn3)nc21,0.245,0.599
Cc1cc2c(cc1C)CN(c1ccc(C(=O)N/N=C/c3ccccc3O)cc1)C2,0.25,0.63
CC1(C)C2CCC1(C)C(N/C(=C(/C(Cl)=C(Cl)Cl)[N+](=O)[O-])n1nnc3ccccc31)C2 (stereo not given),0.253,0.629
CCc1c(C)nc2[nH]nc(-c3ccccc3C)n2c1=O,0.245,0.626
OCCCc1cccc(C(F)(F)F)c1,0.242,0.586
COc1cc(O)ccc1/C=N/NC(=O)c1cccc([N+](=O)[O-])c1,0.248,0.614
O/N=C\c1sccc1Oc1ccccc1,0.254,0.635
COc1ccccc1N=C(N)SCc1ccccc1,0.236,0.606
COc1cc(Cl)c(Cl)cc1Cl,0.251,0.604
CCOc1ccc(NC(=O)CSc2nc(C)cc(COC)c2C#N)cc1,0.21,0.638
O=C(NCCSC1CCCCC1)c1ccco1,0.221,0.633
CCC/C=N/NC(=O)c1ccc(N2CCCC2=O)cc1,0.26,0.647
CCOC(=O)c1ccc(-n2nnnc2C(c2ccc(Cl)cc2Cl)N2CCOCC2)cc1 (stereo not given),0.241,0.645
CCCCOc1cccc(NC(=O)CCSc2nccn2C)c1,0.25,0.643
Cc1ccc(NC(=O)CCN2CCN(c3ccccc3)CC2)cc1,0.26,0.612
O=C1CC(NCc2ccco2)C(=O)N1c1ccc(OC(F)(F)Cl)cc1 (stereo not given),0.268,0.642
C/C(=N/O)c1ccc2c(c1)C(C)(C)CCC2(C)C,0.256,0.629
COc1cc(C=NCc2ccco2)ccc1O,0.242,0.622
O=C(COc1ccc(C(F)(F)F)cc1[N+](=O)[O-])Nc1cccc(C(F)(F)F)c1,0.264,0.633
Cc1ccc2c(c1)N(CCO)C(C)(C)CC2C (stereo not given),0.211,0.651
c1ccc(-c2cc3c(nn2)CCc2nonc2-3)cc1,0.27,0.648
CC(=O)C1C(=O)CC(C)(O)C(C(C)=O)C1c1ccc(Br)cc1 (stereo not given),0.25,0.616

SMILES,"plate-normalized OD600 growth (temperature: 15°C, 48 h)","plate-normalized OD600 growth (temperature: 37°C, 24 h)"
O=[N+]([O-])c1cnc(Sc2n[nH]c(-c3cccs3)n2)s1,0.225,0.607
CCOc1ccc(NC(=O)CC2S/C(=N\N=C\c3ccc(C)s3)NC2=O)cc1 (stereo not given),0.222,0.624
CSc1ccc(/C=C2\N=C(c3ccccc3)N(c3ccc(C(=O)Nc4ccc(Br)cc4)cc3)C2=O)cc1,0.257,0.649
O=C(/C=C/c1cccs1)C(C(=O)c1ccccc1)=C1SCCCCS1,0.244,0.615
CCc1c(C)nc2cc(-c3ccc(Cl)cc3)[nH]n2c1=O,0.214,0.632
N#CC1=C(N)Oc2n[nH]c(-c3cccs3)c2C12C(=O)Nc1ccc([N+](=O)[O-])cc12 (stereo not given),0.265,0.618
O=C1CC2(CCCC2)C(=O)N1CCNc1nccc(C(F)(F)F)n1,0.261,0.637
NC(N)=NS(=O)(=O)c1ccc(NC(=O)C2CCCCC2)cc1,0.256,0.628
O=C(NC(=S)Nc1ccc(Cc2ccncc2)cc1)c1cccc2ccccc12,0.259,0.614
CC(C)(C)OC(=O)NC1CCN(C(=O)c2ccc(Cl)cc2Cl)CC1,0.244,0.629
O=C(CC1(O)C(=O)C=C(c2ccccc2)N1N=C(c1ccccc1)c1ccccc1)c1ccccc1 (stereo not given),0.242,0.588
CCOC(=O)c1ccc(-c2ccc(/C=C(\C#N)C(=O)NC3CCCCC3)o2)cc1,0.241,0.604
CCCCOc1cc(C(=O)O)ccc1OC,0.261,0.64
O=C(Nc1ccc(S(=O)(=O)Nc2cccc(Cl)c2Cl)cc1)C1COc2ccccc2O1 (stereo not given),0.262,0.62
Cc1ccc(C2=Nc3ccccc3N=C(C(Cl)Cl)C2)cc1,0.25,0.629
CCN(CC)c1ccc(NC(=O)c2c(F)cccc2F)c(N(CC)CC)n1,0.235,0.602
N#CCS(=O)(=O)c1cccs1,0.217,0.626
COc1cc(NC(=O)CCN2CCC(C)CC2)cc(OC)c1,0.217,0.647
Nc1nc(=Nc2ccccc2)n2c(n1)sc1ccccc12,0.243,0.61
COc1ccc(C(=O)N2CCN(c3c(C)cccc3C)CC2)cc1OC,0.257,0.622
C=CCn1c(CSc2ccccc2[N+](=O)[O-])n[nH]c1=S,0.26,0.606
Cc1cc(/C=N/NC(=O)c2cc3ccccc3o2)c(C)n1-c1ccc(C23CC4CC(CC(C4)C2)C3)cc1,0.244,0.607
CCOc1ccc(-c2[nH]nc3c2C2(C(=O)Nc4ccc(C)c(Br)c42)C(C#N)=C(N)O3)cc1 (stereo not given),0.245,0.6
CCOC(=O)c1c(N)oc2c(-c3ccc(C)c(Cl)c3)c3c(C(=O)OCC)c(N)oc3cc12,0.218,0.622

SMILES,"plate-normalized OD600 growth (temperature: 15°C, 48 h)","plate-normalized OD600 growth (temperature: 37°C, 24 h)"
NC(N)=NC(N)=Nc1ccccc1C(F)(F)F,0.243,0.604
O=C(Nc1ccc(F)c(Cl)c1)c1ccc(N2C(=O)/C(=C/c3ccccc3)N=C2c2ccccc2)cc1,0.238,0.653
CC(=O)c1cnn(-c2ccccc2)c1C,0.259,0.623
C/C(=N/OC(=O)c1ccc(Cl)cc1)c1ccc(F)cc1,0.236,0.601
Cc1cccc(NC(=O)COc2ccccc2C(=O)NCCNc2ccc([N+](=O)[O-])cc2)c1,0.209,0.656
CCOc1cc(/C=N/n2cnc3sc4c(c3c2=O)CCCC4)cc(Br)c1OCc1ccc(Cl)cc1,0.245,0.619
CC(C)(C)S(=O)(=O)/C(C#N)=C/N1CCCCC1,0.267,0.62
CC1=C(C#N)C(c2c(C)[nH]n(-c3ccccc3)c2=O)(C(F)(F)F)C(=O)N1 (stereo not given),0.26,0.62
NS(=O)(=O)c1ccc(CCn2c(-c3ccc(S(=O)(=O)N4CCCC4)cc3)csc2=Nc2cccc(C(F)(F)F)c2)cc1,0.257,0.65
Cc1ccc2nc(Cl)c(C=Nc3ccccn3)cc2c1,0.226,0.611
COC(=O)C1=NN(c2ccccc2Cl)C2(S1)c1ccccc1C(C)=NN2c1ccccc1 (stereo not given),0.234,0.641
O=C(COc1ccc(/C=N/NC(=O)CO)cc1)NCC1CCCO1 (stereo not given),0.227,0.668
O=S(=O)(c1cc(Br)c(Br)s1)N1CCCCC1,0.262,0.63
COc1cc2c(cc1OC)C(C)N(S(=O)(=O)c1cn(C)c(C)n1)CC2 (stereo not given),0.245,0.611
COc1ccc(C(=O)[C@@H]2[C@@H](c3cccs3)C(C#N)(C#N)[C@H]3C=Cc4ccccc4N23)cc1,0.251,0.63
Cc1cc(C)c2nc3s/c(=C\c4ccccc4C(F)(F)F)c(=O)n3c2c1,0.249,0.593
CCN(CC)C(=O)NC(=O)c1c(C)cc(Cl)nc1Cl,0.243,0.63
N#Cc1cc(I)c(C#N)c(I)c1,0.198,0.616
COc1ccc(NC(=O)/C=C/c2cccc(Oc3ccccc3)c2)cc1,0.245,0.633
Cc1ccc(N(C)C(=S)Nc2ccc3nc[nH]c(=O)c3c2)cc1C,0.237,0.625
COc1ccc(/C(C)=N\NC2=NCCCN2)cc1,0.214,0.597
O=C(O)CCCN1C(=O)C(=O)C(=C(O)c2ccccc2)C1c1ccc(Br)cc1 (stereo not given),0.226,0.646
N=c1c(S(=O)(=O)c2ccccc2)c(N)c(CO)c2sc3ccccc3n12,0.236,0.601

# From the supplement of paper PMC4371806
